Source: PubChem BioAssay
Tcruzi prolif: inhibitors of T. cruzi proliferation | T. cruzi beta-gal in NIH3T3, GalScreen luminescence, 90 h | inhibition, % at 8.34 µM | 77,000 tested, 5.9% active | AID 624255;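 active = mean inhibition above about 93%, with at least 55% of replicates each passing it, limit read from the data, passing the limit was not always enough; inconclusive = only one of those two conditions holds; inactive = neither condition holds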
Pf Dd2 growth: inhibitors of Plasmodium falciparum Dd2 growth. AID 1159554. activity change, % at 10 µM. P. falciparum Dd2 growth, SYBR Green, 72 h; active compounds read low. 94,000 tested, 2.3% active; in the data active = activity change below about -80%; inconclusive = no clear call, values can overlap the other calls
C diff growth: C. difficile growth inhibition; Clostridium difficile clinical isolate growth, OD600, 24 h; active compounds read low; 86,000 tested, 0.25% active; growth activity, negative = inhibition, % at 16 µg/mL (by protocol);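 active = mean growth activity at or below -80% and every replicate also at or below -80%; inconclusive = mean at or below -80% but some replicate above -80%; inactive = mean growth activity above -80%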
Each line names hits and unclear results; the compound was inactive in the other large screens. Sampled rows, rich in hits. Any-hit rate of the full collection: about 6.7%.

COc1ccccc1NC(=O)N1[C@H](C#N)[C@@H](c2ccccc2)[C@@H]1CO	none
O=C([C@H]1N[C@H]2c3ccc(C4=CCCCC4)c(=O)n3C[C@H]2[C@@H]1CO)N1CCc2ccccc2C1	none
COc1ccc(NC(=O)Nc2ccc3c(c2)C(=O)N([C@H](C)CO)C[C@H](C)[C@H](CN(C)S(=O)(=O)c2ccc(C)cc2)OCCCC[C@@H](C)O3)cc1	Pf Dd2 growth -88 (no result: C diff growth)
COc1ccc(NC(=O)N(C)C[C@H]2OCc3ccccc3-c3c(n(C)c4ccccc34)C(=O)N([C@H](C)CO)C[C@@H]2C)c(OC)c1	Pf Dd2 growth -86
CC(=O)N(C)C[C@H]1Oc2cc(C#Cc3ccccc3)ccc2S(=O)(=O)N([C@@H](C)CO)C[C@H]1C	none
COCC#Cc1cnc2c(c1)C(=O)N([C@@H](C)CO)C[C@H](C)[C@@H](CN(C)C(=O)Nc1ccccc1F)O2	none
C[C@H](CO)N1C[C@H](C)[C@H](CN(C)CC2CCCCC2)Oc2ccc(NC(=O)Cn3cnnn3)cc2CC1=O	none
CNC[C@H]1Oc2ccc(NC(=O)Nc3ccc4c(c3)OCO4)cc2C(=O)N([C@@H](C)CO)C[C@H]1C	none
O=C(C[C@H]1CC[C@H]2[C@@H](COC[C@H](O)CN2C(=O)c2ccncc2)O1)NC1Cc2ccccc2C1	none
Cc1ccc(-c2cnc3c(c2)C(=O)N([C@H](C)CO)C[C@H](C)[C@H](CN(C)Cc2ccccc2F)O3)cc1	none
COc1cccc(NC(=O)N(C)C[C@@H]2Oc3cc(C#Cc4ccncc4)ccc3S(=O)(=O)N([C@@H](C)CO)C[C@@H]2C)c1	none
CCCC#Cc1ccc([C@H]2[C@@H](CO)N(C(=O)C3CCOCC3)[C@H]2C#N)cc1	none
COc1ccc2c3c([nH]c2c1)[C@H](CO)N(Cc1ccccc1Cl)CC31CCN(C(C)=O)CC1	Pf Dd2 growth -89 (no result: Tcruzi prolif)
C[C@@H]1CN([C@@H](C)CO)C(=O)c2cc(NC(=O)Cc3cn(C)c4ccccc34)ccc2O[C@H]1CN(C)Cc1ccc(C(=O)Nc2ccccc2N)cc1	Pf Dd2 growth -85 (no result: C diff growth)
COc1ccc(NC(=O)Nc2ccc3c(c2)C(=O)N([C@H](C)CO)C[C@H](C)[C@H](CN(C)S(=O)(=O)c2ccc(C)cc2)OCCCC[C@H](C)O3)cc1	none (no result: Tcruzi prolif, C diff growth)
COCC(=O)N1CCC2(CC1)CN(Cc1cccc(OC)c1)[C@@H](CO)c1[nH]c3cc(OC)ccc3c12	Pf Dd2 growth -92 (no result: Tcruzi prolif)
COc1ccc(CN2C[C@@H](C)[C@H](OC)CN(C)C(=O)c3ccc(NC(=O)c4nc5ccccc5s4)cc3OC[C@H]2C)cc1	Pf Dd2 growth -88
CCCN(C)C[C@H]1OCCCC[C@@H](C)Oc2ccc(NS(=O)(=O)c3cccs3)cc2C(=O)N([C@@H](C)CO)C[C@@H]1C	Pf Dd2 growth -90
COCC(=O)N1CCC2(CC1)CN(Cc1cccc(OC)c1)[C@H](CO)c1[nH]c3cc(OC)ccc3c12	Pf Dd2 growth inconclusive (no result: Tcruzi prolif)
C[C@H]1CN([C@@H](C)CO)C(=O)c2cccc(NC(=O)c3ccc(-c4nccs4)cc3)c2O[C@H]1CN(C)Cc1ccc(-c2ccccc2)cc1	none
COc1cccc(-c2ccc([C@@H]3[C@H](CO)N4CCCCN(S(=O)(=O)c5cccs5)C[C@@H]34)cc2)c1	none
Cc1cccc(S(=O)(=O)N2CC[C@@H]3[C@H](CO)N(C)c4ccc(C#Cc5ccc(F)cc5)cc4[C@@H]32)c1	C diff growth -98
O=C(C[C@@H]1C[C@H]2c3cc(NC(=O)C4CCOCC4)ccc3O[C@H]2[C@@H](CO)O1)NCc1cccc(F)c1	none
CCCNC(=O)N(C)C[C@@H]1Oc2cc(-c3ccncc3)ccc2S(=O)(=O)N([C@@H](C)CO)C[C@@H]1C	none
O=C(Nc1ccc(Cl)cc1)N[C@@H]1CC[C@H](CCn2cc(Cc3ccccc3)nn2)O[C@@H]1CO	none
Cc1cccc(S(=O)(=O)N2CCCCN3[C@H](CO)[C@@H](c4ccc(C#C[C@@H](C)O)cc4)[C@@H]3C2)c1	none
CN1c2ccc(-c3cccc(C#N)c3)cc2[C@H]2[C@H](CCN2S(=O)(=O)c2ccccc2F)[C@H]1CO	Pf Dd2 growth -95
CCCC(=O)N1CC2(CCN(CC3CCCC3)CC2)c2c([nH]c3cc(OC)ccc23)[C@@H]1CO	none (no result: Tcruzi prolif)
COc1ccc(NC(=O)N(C)C[C@H]2Oc3ccc(NC(=O)Nc4cccc5ccccc45)cc3C(=O)N([C@H](C)CO)C[C@H]2C)cc1	none
Cn1cnc(S(=O)(=O)N2CCCCN3[C@H](CO)[C@@H](c4ccc(-c5ccccc5F)cc4)[C@@H]3C2)c1	none
CCCC#Cc1ccc2c(c1)O[C@H](CN(C)C(=O)c1ccccc1F)[C@H](C)CN([C@H](C)CO)S2(=O)=O	Pf Dd2 growth -81
